PubChem BioAssay (Tox21)
Several values for one entry are separate records, joined by “and”; a condition that tells them apart may be missing. Equal values may be shown once. Records with an inconclusive call do not appear. More than one record can exist for a structure, and the calls need not agree. Activity calls are given as the source filed them. Unless noted, calls come from the whole dose curve; as a rule, active = well fitted curve in the direction sought with a large enough effect in the repeat runs; inconclusive = weak or mixed curves; inactive = no such curve, though single readings can be large; an effect the other way counts as inactive or inconclusive.

How the values were obtained:
[1] = A CellTox Green Cytotoxicity Assay to monitor cytotoxicity in HepG2 cells - 0 hour (AID 1224882); note: nearly all actives have a fitted effect of over 35% in size
Outline: (§1)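 HepG2 cells were seeded together with the CellTox Green dye at 600 cells/well, left 5 h at 37 C/5% CO2, then given compounds in DMSO. Fluorescence from dye bound to dead-cell DNA was read repeatedly over 40 h of treatment at 37 C.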

[2] = A CellTox Green Cytotoxicity Assay to monitor cytotoxicity in HepG2 cells - 32 hour (AID 1224883); note: nearly all actives have a fitted effect of over 50% in size; note: potency is the fitted concentration of half-maximal effect
Outline: as §1

[3] = A CellTox Green Cytotoxicity Assay to monitor cytotoxicity in HEK293 cells - 8 hour (AID 1224884); note: nearly all actives have a fitted effect of over 35% in size; note: potency is the fitted concentration of half-maximal effect
Outline: (§2)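 HEK293 cells premixed with CellTox Green dye were seeded at 600 cells/well and left 5 h at 37 C/5% CO2 before pin transfer of 23 nL compound in DMSO. Fluorescence from dye bound to dead-cell DNA was read during 40 h treatment.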

[4] = qHTS RealTime-Glo MT Cell Viability Assay in HepG2 cells - 16 hour (AID 1224885); note: nearly all actives have a fitted effect of over 50% in size; note: potency is the fitted concentration of half-maximal effect
Outline: (§3)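 qHTS, HepG2, 600 cells/well, RealTime-Glo (NanoLuc + prosubstrate) added with cells; 5 h preincubation; DMSO compound addition; 37 C; luminescence at 0/8/16/24/32/40 h.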

[5] = qHTS RealTime-Glo MT Cell Viability Assay in HEK293 cells - 8 hour (AID 1224887); note: nearly all actives have a fitted effect of over 50% in size; note: potency is the fitted concentration of half-maximal effect; for activity change, negative = cytotoxicity: top concentration of the series differs between compounds
Outline: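 HEK293 cells mixed with RealTime-Glo reagents (NanoLuc plus cell-permeant prosubstrate) at 600 cells/well, preincubated 5 h at 37 C/5% CO2, then given 23 nL compound in DMSO. Nonlytic luminescence from viable cells was read at 0, 8, 16, 24, 32 and 40 h.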

[6] = qHTS RealTime-Glo MT Cell Viability Assay in HepG2 cells - 0 hour (AID 1224889); note: nearly all actives have a fitted effect of over 50% in size
Outline: as §3

[7] = A CellTox Green Cytotoxicity Assay to monitor cytotoxicity in HepG2 cells - 8 hour (AID 1224890); note: nearly all actives have a fitted effect of over 45% in size; note: potency is the fitted concentration of half-maximal effect
Outline: as §1

[8] = qHTS assay to identify small molecule antagonists of the estrogen receptor alpha (ER-alpha) signaling pathway using the BG1 cell line in the presence of 0.1 nM 17-beta-estradiol - cell viability counter screen (AID 1259241); note: nearly all actives have a fitted effect of over 40% in size; note: potency is the fitted concentration of half-maximal effect
Outline: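 Cells were plated and left 24 hr, compounds in DMSO were pinned in, 17beta-estradiol was added to 0.1 nM final, and after 22 hr CellTiter-Fluor reagent was added for 30 min before fluorescence was read.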

[9] = qHTS assay to identify small molecule antagonists of the androgen receptor (AR) signaling pathway using the MDA cell line in the presence of 0.5 nM R1881 - cell viability counter screen (AID 1259242); note: nearly all actives have a fitted effect of over 45% in size; note: potency is the fitted concentration of half-maximal effect
Outline: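 MDA-kb2 cells (human breast carcinoma, stably carrying MMTV-luciferase reporter) were exposed to compounds with 0.5 nM R1881 (final) for 16 hr at 37C, 0% CO2; viability then read as live-cell protease fluorescence (CellTiter-Fluor, 30 min) in the same wells.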

[10] = molecular target: Estrogen receptor (Homo sapiens) (UniProt P03372); test: qHTS assay to identify small molecule antagonists of the estrogen receptor alpha (ER-alpha) signaling pathway using the BG1 cell line in the presence of 0.1 nM 17-beta-estradiol (AID 1259244); note: nearly all actives have a fitted effect of over 50% in size; note: potency is the fitted concentration of half-maximal effect
Sequence of Estrogen receptor (Homo sapiens) (P03372 whole entry, looked up): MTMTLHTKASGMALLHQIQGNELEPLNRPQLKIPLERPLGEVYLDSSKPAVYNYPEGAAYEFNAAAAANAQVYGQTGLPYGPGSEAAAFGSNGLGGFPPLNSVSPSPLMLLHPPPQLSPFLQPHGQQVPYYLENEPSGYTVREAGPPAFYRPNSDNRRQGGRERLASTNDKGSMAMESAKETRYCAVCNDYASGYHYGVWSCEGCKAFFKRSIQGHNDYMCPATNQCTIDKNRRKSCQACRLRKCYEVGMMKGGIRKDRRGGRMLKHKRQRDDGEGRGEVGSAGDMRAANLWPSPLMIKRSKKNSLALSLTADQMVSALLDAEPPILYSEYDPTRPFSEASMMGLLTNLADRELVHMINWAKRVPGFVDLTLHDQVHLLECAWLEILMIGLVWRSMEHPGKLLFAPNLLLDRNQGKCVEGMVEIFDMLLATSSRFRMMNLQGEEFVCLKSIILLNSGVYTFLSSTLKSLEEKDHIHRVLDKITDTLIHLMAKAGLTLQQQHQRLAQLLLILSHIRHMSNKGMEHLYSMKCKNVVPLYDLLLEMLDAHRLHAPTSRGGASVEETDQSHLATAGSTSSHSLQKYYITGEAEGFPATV
Outline: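 VM7Luc4E2 cells (endogenous full-length ER-alpha, stable 4xERE-luciferase) were grown 5 days in phenol red-free medium with charcoal-stripped FBS, then exposed 22 h at 37C to compounds plus 0.1 nM (final) 17beta-estradiol; ONE-Glo luminescence read-out.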

[11] = qHTS assay to identify small molecule HDAC inhibitors (AID 1259364); note: nearly all actives have a fitted effect of over 45% in size; note: potency is the fitted concentration of half-maximal effect; for activity change, negative = inhibition: top concentration of the series differs between compounds
Outline: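 Wild-type HCT-116 cells were plated overnight, exposed to compounds for 2 h at 37 °C, then given HDAC-Glo class I/II luminogenic reagent for 30 min at room temperature before luminescence was read.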

[12] = qHTS assay to identify small molecule HDAC inhibitors - cell viability counter screen (AID 1259365); note: nearly all actives have a fitted effect of over 50% in size; note: potency is the fitted concentration of half-maximal effect; for activity change, negative = cytotoxicity: series mostly up to about 92 µM
Outline: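 Counter screen in wild-type HCT-116 cells: compounds dissolved in DMSO are pin-transferred onto overnight-plated cells and left 2hr at 37C. ATP-based CellTiter-Glo luminescence then measures viable cells.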

[13] = qHTS assay to identify small molecule agonists of the sonic hedgehog signaling (Shh) pathway - cell viability counter screen (AID 1259366); note: nearly all actives have a fitted effect of over 50% in size; note: potency is the fitted concentration of half-maximal effect
Outline: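 Cells are plated at 2,000 per well and left 4hr at 37C, 5% CO2 before compound addition. After 23hr of treatment, CellTiter-Fluor reagent is added for 1hr at 37C and fluorescence is measured.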

[14] = qHTS assay to identify small molecule antagonists of the sonic hedgehog signaling (Shh) pathway - cell viability counter screen (AID 1259367); note: nearly all actives have a fitted effect of over 55% in size; note: potency is the fitted concentration of half-maximal effect
Outline: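 Cells: 3T3 Gli1-Luc, 2,000/well, 4 hr pre-incubation. Compounds in DMSO, then conditioned medium. Incubation 24 hr, 37C, 5% CO2. CellTiter-Fluor at 23 hr, 1 hr, fluorescence.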

[15] = qHTS assay to identify small molecule agonists of the sonic hedgehog signaling (Shh) pathway (AID 1259368; calls by dose curve; note: series mostly up to about 92 µM; nearly all actives have a fitted effect of over 15% in size)
Outline: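 NIH/3T3-derived 3T3Gli1-Luc cells carrying a stably integrated Gli1 response element–firefly luciferase reporter were plated, left 4 hr at 37 C, then given compounds in DMSO for 24 hr. Luminescence was read 30 min after adding luciferase reagent.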

[16] = qHTS assay to identify small molecule antagonists of the sonic hedgehog signaling (Shh) pathway (AID 1259369; calls by dose curve; note: nearly all actives have a fitted effect of over 45% in size; note: potency is the fitted concentration of half-maximal effect)
Outline: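 NIH/3T3-derived 3T3Gli1-Luc cells with stably integrated Gli1-Luc reporter were preincubated 4hr at 37 C, then given compounds in DMSO plus Shh conditioned medium and incubated 24hr. Firefly luciferase luminescence read after 30min reagent at room temperature.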

[17] = qHTS RealTime-Glo MT Cell Viability Assay in HEK293 cells - 24 hour (AID 1224886); note: nearly all actives have a fitted effect of over 50% in size; note: potency is the fitted concentration of half-maximal effect; for activity change, negative = cytotoxicity: top concentration of the series differs between compounds
Outline: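 Assay medium contained NanoLuc luciferase plus cell-permeant prosubstrate, added with HEK293 cells at 600 cells/well. After 5 h at 37 C/5% CO2 compounds were added; plates stayed at 37 C for 40 h with serial luminescence reads.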

[18] = A CellTox Green Cytotoxicity Assay to monitor cytotoxicity in HEK293 cells - 16 hour (AID 1224888); note: nearly all actives have a fitted effect of over 35% in size; note: potency is the fitted concentration of half-maximal effect
Outline: as §2

[19] = molecular target: Androgen receptor (Homo sapiens) (UniProt P10275); test: qHTS assay to identify small molecule antagonists of the androgen receptor (AR) signaling pathway using the MDA cell line in the presence of 0.5 nM R1881 (AID 1259243); note: nearly all actives have a fitted effect of over 50% in size; note: potency is the fitted concentration of half-maximal effect
Sequence of Androgen receptor (Homo sapiens) (P10275 whole entry, looked up): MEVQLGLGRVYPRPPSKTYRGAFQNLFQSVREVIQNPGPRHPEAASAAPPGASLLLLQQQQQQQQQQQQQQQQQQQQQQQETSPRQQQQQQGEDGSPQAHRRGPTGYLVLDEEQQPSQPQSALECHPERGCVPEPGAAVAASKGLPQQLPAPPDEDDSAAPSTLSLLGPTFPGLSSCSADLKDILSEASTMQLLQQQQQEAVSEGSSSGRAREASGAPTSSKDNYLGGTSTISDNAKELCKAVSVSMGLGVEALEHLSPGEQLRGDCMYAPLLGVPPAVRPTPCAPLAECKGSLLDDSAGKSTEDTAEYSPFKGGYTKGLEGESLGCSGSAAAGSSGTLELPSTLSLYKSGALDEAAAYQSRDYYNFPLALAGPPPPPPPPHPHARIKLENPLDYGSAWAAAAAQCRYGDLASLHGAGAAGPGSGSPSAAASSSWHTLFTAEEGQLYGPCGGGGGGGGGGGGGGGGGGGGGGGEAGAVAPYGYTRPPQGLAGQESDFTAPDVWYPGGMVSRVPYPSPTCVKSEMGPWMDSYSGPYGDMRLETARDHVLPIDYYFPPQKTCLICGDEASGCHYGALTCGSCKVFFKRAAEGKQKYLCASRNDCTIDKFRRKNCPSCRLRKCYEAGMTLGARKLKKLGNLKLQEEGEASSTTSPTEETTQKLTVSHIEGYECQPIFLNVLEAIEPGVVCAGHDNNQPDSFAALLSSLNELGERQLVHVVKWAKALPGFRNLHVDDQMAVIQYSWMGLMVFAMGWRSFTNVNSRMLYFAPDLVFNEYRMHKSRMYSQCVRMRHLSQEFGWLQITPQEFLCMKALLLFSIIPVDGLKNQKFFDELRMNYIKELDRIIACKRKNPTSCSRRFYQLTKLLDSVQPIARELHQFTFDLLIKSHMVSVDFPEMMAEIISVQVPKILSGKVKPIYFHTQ
Outline: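 MDA-kb2 human breast carcinoma cells carrying an MMTV-luciferase reporter (AR- and GR-responsive) were plated, rested 5 hr at 37C, dosed with compounds, then stimulated with 0.5 nM R1881 (final) for 16 hr; luminescence was read after ONE-Glo.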

[20] = qHTS assay to identify small molecule phospholipidosis (PLD) inducers (AID 1259344; active = well fitted curve in the direction sought with a large enough effect; an effect the other way counts as inactive or inconclusive)
Outline: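 Phospholipidosis is scored by imaging LipidTOX-stained pits in HepG2 cells exposed to compound for 24 h at 37 C; pit counts and integrated intensities per well and per cell serve as outputs.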
% is set by controls: 0 for no effect and ±100 for the full control effect.

COC(=O)/C=C/c1ccccc1
inactive and 34.7 µM (active): Potency [3]
inactive and 21.7 µM (active): Potency [16]
inactive: Potency [1] | Potency [2] | Potency [4] | Potency [5] | Potency [6] | Potency [7] | Potency [8] | Potency [9] | Potency [10] | Potency [11] | Potency [12] | Potency [13] | Potency [14] | Potency [15]

CC1=CC(=O)c2ccccc2C1=O
active: Potency [2] 43.6 µM and 26.8 µM | Potency [3] 21.9 µM and 23.9 µM | Potency [17] 15.5 µM | Potency [5] 7.76 µM and 16.9 µM | Potency [18] 21.9 µM and 26.8 µM | Potency [7] 54.9 µM and 23.9 µM | Potency [8] 48.6 µM | Potency [9] 43.3 µM | Potency [19] 21.7 µM and 29.8 µM | Potency [10] 30.6 µM and 29.8 µM | Potency [13] 13.7 µM and 13.3 µM | Potency [14] 27.3 µM and 13.3 µM | Potency [16] 24.3 µM and 16.8 µM
inactive: Potency [1] | Potency [6] | Potency [20] | Potency [11] | Potency [15]

CN(C)c1ccc2nc3ccc(=[N+](C)C)cc-3sc2c1
active: Potency [4] 14.9 µM and 17.4 µM and 19 µM | Potency [5] 2.97 µM and 2.75 µM and 3.01 µM | Potency [9] 6.11 µM and 1.88 µM | Potency [10] 26.2 µM and 27.3 µM and 29.8 µM | Potency [11] 11.7 µM and 10.9 µM and 13.3 µM | Potency [12] 11.7 µM and 24.3 µM and 11.9 µM | Potency [13] 26.2 µM and 43.3 µM and 29.8 µM | Potency [14] 54.5 µM | Potency [16] 739 nM and 1.09 µM and 596 nM
inactive: Potency [1] | Potency [2] | Potency [3] | Potency [18] | Potency [20] | Potency [15]

CC(=O)Nc1ccc(C(=O)CCl)cc1
inactive: Potency [1] | Potency [3] | Potency [4] | Potency [5] | Potency [18] | Potency [6] | Potency [7] | Potency [8] | Potency [11] | Potency [12] | Potency [14] | Potency [15]
inactive and 30.6 µM (active): Potency [16]
inactive and 19.5 µM (active): Potency [2]
inactive and 54.5 µM (active): Potency [9] | Potency [19]

c1cc(C(c2ccc(OCC3CO3)cc2)C(c2ccc(OCC3CO3)cc2)c2ccc(OCC3CO3)cc2)ccc1OCC1CO1 (configuration not stated)
inactive: Potency [1] | Potency [2] | Potency [3] | Potency [4] | Potency [5] | Potency [18] | Potency [6] | Potency [7] | Potency [9] | Potency [10] | Potency [11] | Potency [14] | Potency [15] | Potency [16]

O=C(Nc1ccccc1SSc1ccccc1NC(=O)c1ccccc1)c1ccccc1
27.4 µM (active) and inactive: Potency [10]
inactive: Potency [1] | Potency [3] | Potency [4] | Potency [18] | Potency [6] | Potency [7] | Potency [8] | Potency [9] | Potency [12] | Potency [15]
active: Potency [2] 49 µM | Potency [13] 13.8 µM and 13.7 µM | Potency [14] 13.8 µM and 12.2 µM | Potency [16] 4.88 µM and 5.45 µM

CCc1cc(C(C)(C)C)c(O)c(C(C)(C)C)c1
inactive: Potency [1] | Potency [2] | Potency [3] | Potency [4] | Potency [17] | Potency [5] | Potency [6] | Potency [7] | Potency [9] | Potency [11] | Potency [13] | Potency [14] | Potency [15] | Potency [16]

CC(=O)OCC1=C(C(=O)O)N2C(=O)[C@@H](NC(=O)Cc3cccs3)[C@H]2SC1
inactive: Potency [1] | Potency [2] | Potency [3] | Potency [4] | Potency [17] | Potency [5] | Potency [9] | Potency [20] | Potency [11] | Potency [13] | Potency [14] | Potency [15] | Potency [16]

CC(=O)N[C@@H](CS)C(=O)O
inactive: Potency [1] | Potency [2] | Potency [3] | Potency [17] | Potency [5] | Potency [18] | Potency [6] | Potency [7] | Potency [8] | Potency [9] | Potency [10] | Potency [20] | Potency [11] | Potency [12] | Potency [13] | Potency [14] | Potency [15] | Potency [16]

CCN(CC)C(=S)SSC(=S)N(CC)CC
inactive: Potency [1] | Potency [6] | Potency [8] | Potency [9] | Potency [20] | Potency [11] | Potency [12] | Potency [15]
56.2 µM (active) and inactive: Potency [7]
active: Potency [2] 8.25 µM | Potency [4] 141 nM | Potency [5] 13.8 µM and 18.5 µM | Potency [19] 122 nM and 39.5 nM and 106 nM | Potency [10] 243 nM and 279 nM | Potency [13] 243 nM and 99.2 nM and 596 nM | Potency [14] 433 nM and 1.25 µM and 2.66 µM | Potency [16] 217 nM and 7.9 nM and 1.33 µM
inactive and 56.2 µM (active): Potency [3]

CCCCCCCCCCCCCCCCCl
inactive: cytotoxicity [1] 7.68% [at 15.8 µM] | cytotoxicity increase [2] 1.23% [at 15.8 µM] | cytotoxicity increase [3] 2.79% [at 15.8 µM] | activity change, negative = cytotoxic [4] 0.939% [at 15.8 µM] | activity change, negative = cytotoxicity [5] 1.34% [at 15.8 µM] | activity change [18] 5.27% [at 15.8 µM, stronger effect = higher value] | activity change, negative = cytotoxicity [6] -0.916% [at 15.8 µM] | viability change, negative = cytotoxic [9] -2.37% [at 19 µM] | activity change, negative = inhibition [10] 26.4% [at 19 µM] | activity change, negative = inhibition [11] 11.8% [at 19 µM] | activity change, negative = cytotoxicity [12] -13.9% [at 19 µM] | viability change, negative = cytotoxic [13] 0.0419% [at 19 µM] | viability change, negative = cytotoxic [14] -3.23% [at 19 µM] | activity change [15] -1.24% [at 18.9 µM, stronger effect = higher value] | activity change, negative = inhibition [16] 30% [at 19 µM]

CCN(CC)C(=O)Nc1ccc(OCC(O)CNC(C)(C)C)c(C(C)=O)c1 (configuration not stated)
inactive: Potency [1] | Potency [2] | Potency [3] | Potency [4] | Potency [5] | Potency [6] | Potency [7] | Potency [9] | Potency [19] | Potency [10] | Potency [20] | Potency [13] | Potency [14] | Potency [15] | Potency [16]
